Active and inactive are the calls of the source. No stated cut-off is given here; in the data, active means inhibition above about 30%; inactive means the rest.
Test: growth suppression of yeast trafficking mutant, preliminary HTS, modulators of trafficking downstream of Golgi apparatus project, 1536-format plate, OD 615 nm (AID 637)
Conditions: yeast transport mutant growth, absorbance 615 nm, 18 h; hits give high values

inhibition, inactive:
Cn1c(=O)c2c(nc(N3CCCCC3)n2CCSc2nc3ccccc3o2)n(C)c1=O -6.39%, CCOC(=O)C1=C(C)N=c2s/c(=C\c3cccn3C)c(=O)n2C1c1cccc(OC)c1OC (stereo not given) -2.13%, C=CCn1c(SCC(=O)O)nnc1-c1cccc(Cl)c1 -3.67%, Cc1ccc(S(=O)(=O)N2CCC(C(=O)NCCN3CCCCCC3)CC2)cc1 2.13%, CCOC(=O)c1sc(N2C(=O)C(O)=C(C(=O)c3ccco3)C2c2ccccc2)nc1C (stereo not given) 0.98%, COc1cc(C)nc(NS(=O)(=O)c2ccc(C)cc2)n1 0.65%, CCCCC(=O)Nc1nn(CCC)c2nc3ccccc3cc12 6.23%, CCCCCOC(=O)CSc1nnc(-c2cc(OC)c(OC)c(OC)c2)o1 -6.5%, O=C(CN1CCN(C(=O)c2ccccc2)CC1)Nc1ncc(Br)cc1Br -5.74%, O=C(c1ccc2c(c1)OCCO2)C1CCN(C(=O)c2ccc(F)cc2)CC1 -3.11%, Cc1cc2c(c(=O)n1CCc1ccccc1)C(C(C)C)C(C#N)=C(N)O2 (stereo not given) 2.79%, Cc1cc(NC(=O)Cn2cnc3c(cnn3C(C)(C)C)c2=O)no1 -5.16%, O=C(OCCCCN1C(=O)c2ccccc2C1=O)c1n[nH]c2ccccc12 4.29%, CCOC(=O)CSc1nnc(-c2ccccc2OC)o1 -6.51%, O=C(Nn1cnnc1)c1cc2c(s1)CCCC2 -4%, Cc1cc2nc(C3CCN(CC4COc5ccccc5O4)CC3)[nH]c2cc1C (stereo not given) 2.83%, CCOc1ccc(S(=O)(=O)Nc2cccc(Cl)c2)cc1 -3.28%, O=C(OCc1nnc(-c2ccccc2)o1)c1ccc2ccccc2n1 23.2%, COc1ccc(-c2nnc3sc(-c4c(OC)cccc4OC)nn23)cc1 -7.58%, CC1=Nn2c(nnc2-c2cc(-c3ccccc3)n[nH]2)SC1 7.05%, COc1cccc(C2C(C#N)=C(N)OC3=C2C(=O)CCC3)c1OC(=O)c1ccco1 (stereo not given) 3.71%, CCN(C1CCCCC1)S(=O)(=O)c1ccc(OC)c(C)c1 -13%, O=C(C1CC1)N1CCc2cc(S(=O)(=O)N(CCO)Cc3ccccc3)ccc21 -0.33%, COc1ccc(Cl)cc1S(=O)(=O)n1cnc2ccccc21 -2.3%, CCOC(=O)C(CC)Sc1nc2c(c(=O)[nH]c(=O)n2C)n1C/C=C(/C)Cl (stereo not given) 3.93%, Cc1cc2c(c(=O)o1)C(Cc1ccccc1)C(C#N)=C(N)O2 (stereo not given) 1.8%, Cc1nc2scc(-c3cccs3)c2c(=O)n1-n1cccc1 -7.83%, Cc1cc(-n2c(C)cc(C(=O)CSc3nc4ccccc4c(=O)n3Cc3ccco3)c2C)no1 -1.43%, N#Cc1c(NC(=O)c2ccc(Br)o2)n(-c2ccccc2)c2nc3ccccc3nc12 2.46%, CCC1C(=O)n2nc(-c3ccccc3)cc2N=C1C (stereo not given) -3.17%, O=C(CN1C(=O)CSC1=O)N1CCc2ccccc2C1 -3.5%, C1CCc2nnc(-c3nnc4n3CCCCC4)n2CC1 1.67%, O=C(CCCCCn1c(SCc2ccncc2)nc2ccccc2c1=O)NCc1ccco1 -5.71%, CCSc1nnc(NC(=O)c2nn(C(C)C)c(=O)c3ccccc23)s1 -2%, CN(C)c1ccc2c(c1)OC(N)=C(C#N)C2c1cccc(F)c1 (stereo not given) 4.75%, CN(C)c1ccc(NC(=O)c2cc3c(=O)n4ccccc4nc3n2C)cc1 14.1%, CC(CN1CCN(C)CC1)OC(=O)c1ccc(Cl)cc1Cl (stereo not given) 10%, COc1ccccc1Nc1ncnc2c1cnn2-c1cccc(C)c1 -8.71%, NCCN1CCN(CCN)CC1 2.38%, CCOc1ccc2nc(NC(=O)CSc3nnnn3C3CCCCC3)sc2c1 -0.33%

Reference: PubChem BioAssay
